Assay results as given in PubChem BioAssay (NCATS).
Records with an inconclusive call do not appear. A call without a number means that no potency is given here. Active and inactive are the calls of the source. Calls follow the shape of the dose curve; as a rule, active = well fitted curve in either direction with a large enough effect (not every such curve was filed as active); inconclusive = small, poorly fitted or top-dose-only effect, or another doubt; inactive = flat fitted curve, though single readings scatter.

What follows are compounds tested against Mitogen-activated protein kinase 10 (Mus musculus) (UniProt Q61831) (assay: JNK3 AlphaScreen Assay (AID 530;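 also: kinase came from lysate of stimulated human HepG2 cells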)). Conditions: JNK3 lysate, c-Jun phosphorylation; series mostly up to 57.1 µM.
How it was run: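 Pre-activated (IL-1β/TNFα) JNK3 in HepG2 lysates phosphorylates biotin-GST-cJun(1-79), 10 uM ATP; anti-phospho-cJun(Ser73) AlphaScreen read at room temperature, pH 7.6 Tris buffer. Compounds pre-incubated 15 min as titrations.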
Potency is read from the fitted curve at half-maximal effect.

**Q.** With `Cc1cnc(CNc2cc(-c3cccnc3)ncn2)cn1` as the compound, how does the Potency read?
**A.** inactive

**Q.** Which Potency does the source give for `CS(=O)(=O)Nc1cccc(-c2cc(Nc3ccccc3)ncn2)c1` here?
**A.** inactive

**Q.** With `CCNc1ncc2nc(-c3ccc(OC)cc3)c(=O)n(CCc3ccccc3)c2n1` as the compound, how does the Potency read?
**A.** inactive

**Q.** Which Potency does the source give for `COc1ccccc1CNc1cc(-c2ccccc2Cl)ncn1` here?
**A.** inactive

**Q.** With `Cc1noc(C)c1-c1cncnc1-n1ccnc1` as the compound, how does the Potency read?
**A.** inactive

**Q.** `CCNc1ncc2nc(-c3ccc(Cl)cc3)c(=O)n(Cc3cccc(OC)c3)c2n1` was tested. Which Potency did it give?
**A.** inactive

**Q.** Which Potency does the source give for `COc1cccc(Nc2ncc3ncc(=O)n(C[C@H]4CCCO4)c3n2)c1` here?
**A.** inactive

**Q.** `O=c1c(-c2cccc(Cl)c2)nc2cncnc2n1-c1ccccc1` was tested. Which Potency did it give?
**A.** inactive

**Q.** `CN(Cc1ccco1)c1ncncc1-c1ccccc1C(F)(F)F` was tested. Which Potency did it give?
**A.** inactive

**Q.** With `COc1ccc2[nH]cc(CCNc3ccnc(-c4c(C)noc4C)n3)c2c1` as the compound, how does the Potency read?
**A.** inactive

**Q.** `O=c1c(-c2ccc(Cl)cc2)nc2cnc(N3CCOCC3)nc2n1Cc1ccc(F)cc1` was tested. Which Potency did it give?
**A.** inactive

**Q.** With `COCCNc1ncnc2ccc(-c3c(C)noc3C)cc12` as the compound, how does the Potency read?
**A.** inactive

**Q.** Which Potency does the source give for `CN(Cc1ccco1)c1nc(-c2ccoc2)nc2ccccc12` here?
**A.** inactive

**Q.** With `COc1cccc(Cn2c(=O)c(-c3cccs3)nc3cnc(N4CCNCC4)nc32)c1` as the compound, how does the Potency read?
**A.** 3.98 µM [activator] (active)

**Q.** For `COc1ccccc1CNc1cc(-c2ccccc2C(F)(F)F)ncn1`, which Potency is on record?
**A.** inactive

**Q.** How did the Potency turn out when `N#CCCn1c(=O)c(-c2cc(F)cc(F)c2)nc2cnc(Nc3ccccc3)nc21` was run?
**A.** inactive

**Q.** How did the Potency turn out when `COc1cccc(Nc2ncc3nc(CCc4ccccc4)c(=O)n(Cc4cccs4)c3n2)c1` was run?
**A.** inactive

**Q.** Which Potency does the source give for `Cc1ccccc1-c1ccc2ncnc(NCc3cccnc3)c2c1` here?
**A.** inactive

**Q.** With `Cc1cnc(CNc2ncncc2-c2ccc(N(C)C)cc2)cn1` as the compound, how does the Potency read?
**A.** inactive

**Q.** `Cc1cnc(CNc2cc(-c3ccccc3Cl)ncn2)cn1` was tested. Which Potency did it give?
**A.** inactive

**Q.** `CCNc1ncc2nc(CCc3ccccc3)c(=O)n(C[C@H]3CCCO3)c2n1` was tested. Which Potency did it give?
**A.** inactive

**Q.** For `COc1cccc(Cn2c(=O)c(-c3cccc(C#N)c3)nc3cnc(N4CCOCC4)nc32)c1`, which Potency is on record?
**A.** inactive

**Q.** With `CN(C)C(=O)c1ccc(-c2cc(N(C)Cc3ccco3)ncn2)cc1` as the compound, how does the Potency read?
**A.** inactive

**Q.** For `COc1ccc(CNc2nc(-c3cccc(C#N)c3)nc3ccccc23)c(OC)c1`, which Potency is on record?
**A.** inactive

**Q.** With `CN(C)C(=O)c1ccc(-c2cncnc2Nc2ccc(F)cc2)cc1` as the compound, how does the Potency read?
**A.** inactive

**Q.** For `CCNc1ncc2nc(CCc3ccccc3)c(=O)n(Cc3ccc(F)cc3)c2n1`, which Potency is on record?
**A.** inactive

**Q.** With `CS(=O)(=O)Nc1cccc(-c2ccc3ncnc(N4CCOCC4)c3c2)c1` as the compound, how does the Potency read?
**A.** inactive

**Q.** Which Potency does the source give for `COc1cccc(Cn2c(=O)c(CCc3ccccc3)nc3cnc(N4CCOCC4)nc32)c1` here?
**A.** inactive

**Q.** For `COc1ccccc1CNc1ccnc(-c2c(C)noc2C)n1`, which Potency is on record?
**A.** inactive

**Q.** `CNc1nc(-c2cccc(C#N)c2)nc2ccccc12` was tested. Which Potency did it give?
**A.** inactive

**Q.** With `COc1cccc(-c2nc(NCCNC(C)=O)c3ccccc3n2)c1` as the compound, how does the Potency read?
**A.** inactive

**Q.** For `COc1ccccc1CNc1ccnc(-c2ccccc2OC)n1`, which Potency is on record?
**A.** inactive

**Q.** `COc1ccccc1CNc1ncnc2ccc(-c3ccc4c(c3)OCO4)cc12` was tested. Which Potency did it give?
**A.** inactive

**Q.** For `N#CCCn1c(=O)c(-c2ccc(F)cc2)nc2cnc(N3CCNCC3)nc21`, which Potency is on record?
**A.** inactive

**Q.** With `COc1cccc(-c2nccc(NCc3ccccc3OC)n2)c1` as the compound, how does the Potency read?
**A.** inactive

**Q.** Which Potency does the source give for `Cc1noc(C)c1-c1nc(NC2CC2)c2ccccc2n1` here?
**A.** inactive

**Q.** For `COc1ccccc1-c1cc(NCc2cnc(C)cn2)ncn1`, which Potency is on record?
**A.** inactive

**Q.** With `COc1cccc(Nc2ncc3nc(-c4ccc(Cl)cc4)c(=O)n(C[C@H]4CCCO4)c3n2)c1` as the compound, how does the Potency read?
**A.** inactive

**Q.** With `CN(Cc1ccco1)c1cc(-c2cccc(C#N)c2)ncn1` as the compound, how does the Potency read?
**A.** inactive
